Article PMC4336329 (PLoS ONE, 2015)
About 14,000 (4.5%) of roughly 310,000 compounds showed an effect of 50% or more. Effects have a minus sign here. The sample holds strong results, similar compounds and a random draw of the others, so the mix is not that of the screen.

These compounds were tested against human ether-à-go-go-related gene (hERG) potassium channel (human, UniProt Q12809) (assay: primary screen, population patch clamp on CHO cells stably expressing hERG; higher = less effect of the substance).
Sequence of human ether-à-go-go-related gene (hERG) potassium channel (Q12809 whole entry, looked up): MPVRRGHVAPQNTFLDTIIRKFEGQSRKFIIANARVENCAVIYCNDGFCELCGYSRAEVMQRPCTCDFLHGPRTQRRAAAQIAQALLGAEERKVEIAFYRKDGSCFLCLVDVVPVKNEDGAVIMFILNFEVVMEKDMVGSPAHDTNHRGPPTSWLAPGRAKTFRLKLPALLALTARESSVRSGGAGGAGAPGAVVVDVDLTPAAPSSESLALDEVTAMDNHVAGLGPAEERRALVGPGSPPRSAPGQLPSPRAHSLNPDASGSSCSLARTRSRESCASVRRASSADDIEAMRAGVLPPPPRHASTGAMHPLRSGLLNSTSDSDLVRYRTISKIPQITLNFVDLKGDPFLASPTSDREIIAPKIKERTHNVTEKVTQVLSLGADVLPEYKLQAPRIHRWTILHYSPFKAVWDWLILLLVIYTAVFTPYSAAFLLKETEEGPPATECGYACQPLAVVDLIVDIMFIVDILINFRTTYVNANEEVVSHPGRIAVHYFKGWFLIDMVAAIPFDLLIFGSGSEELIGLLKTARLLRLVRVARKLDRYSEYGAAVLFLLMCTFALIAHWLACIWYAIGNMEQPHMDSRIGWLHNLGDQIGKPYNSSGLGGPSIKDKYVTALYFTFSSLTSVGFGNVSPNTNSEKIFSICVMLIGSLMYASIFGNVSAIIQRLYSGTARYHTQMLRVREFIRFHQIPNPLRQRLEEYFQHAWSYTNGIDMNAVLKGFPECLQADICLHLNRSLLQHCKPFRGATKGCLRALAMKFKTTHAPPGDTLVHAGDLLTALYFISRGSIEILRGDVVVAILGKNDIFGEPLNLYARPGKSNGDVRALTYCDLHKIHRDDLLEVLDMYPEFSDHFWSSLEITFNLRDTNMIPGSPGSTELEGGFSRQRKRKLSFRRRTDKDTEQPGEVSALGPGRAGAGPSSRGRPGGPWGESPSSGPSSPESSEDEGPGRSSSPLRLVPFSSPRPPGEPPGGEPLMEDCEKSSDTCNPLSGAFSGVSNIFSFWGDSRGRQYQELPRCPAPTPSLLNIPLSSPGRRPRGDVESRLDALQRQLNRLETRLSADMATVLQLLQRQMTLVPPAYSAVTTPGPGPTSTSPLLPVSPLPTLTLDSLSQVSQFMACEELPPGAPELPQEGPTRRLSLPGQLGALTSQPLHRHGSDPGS
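Note: peak tail current of the secondary pulse compared with the same well before compound.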

SMILES	hERG current change (%, negative = inhibition) at 10uM [%]
CC1CCCC(C)N1C(=O)CSc1nc2c(c(=O)n(C)c(=O)n2C)n1C (stereo not drawn)	5.34
CCOc1ccc(-c2nnc(N3CCOCC3)c3ccccc23)cc1	-69.6
COc1ccc(N(C(=O)c2ccc(S(=O)(=O)N3CCCC3)cc2)C2C=CS(=O)(=O)C2)cc1 (stereo not drawn)	-31.9
Cc1ccc(SCC(=O)N2CCOCC2)cc1	4.71
CCOC(=O)c1c(-c2ccccc2)csc1NC(=O)c1cc(S(=O)(=O)N2CCOCC2)ccc1C	2.23
COC(=O)C1CCN(C(=O)N2CCOCC2)CC1	5.68
CCOc1ccccc1N1CCN(C(=O)c2ccncc2)CC1	-8.78
COCCOc1ccc(C(F)(F)F)cc1NC(=O)c1ccc(C)cc1	-0.151
Cc1ccc(OS(=O)(=O)c2ccccc2)c(/C=N/N=C2\NC(=O)C(C)S2)c1 (stereo not drawn)	-0.524
COc1cc(C(=O)NC(C)c2cnn(-c3ccccc3C)c2C)cc(OC)c1OC (stereo not drawn)	-51
O=C(COC(=O)CCSc1ccccc1)NCc1ccccc1Cl	22.4
CCCC(=O)Nc1ccc(C(=O)COC(=O)C2CC2C)cc1 (stereo not drawn)	5.46
COc1ccc(CCn2c(=N)c(C(=O)NCCN3CCOCC3)cc3c(=O)n4ccccc4nc32)cc1OC	-32.5
COc1ccc(N/C(N)=N/c2nc(C)cc(C)n2)c(OC)c1	-26.4
Cc1ccc(C(=O)NC2CCCC(C)C2C)cc1S(=O)(=O)N1CCCCC1 (stereo not drawn)	-20.6
COc1ccccc1N1CCN(c2ccnc3cc(Cl)ccc23)CC1	-43.4
Cc1ccc(S(=O)(=O)Nc2cc(C(=O)Nc3cc(C)cc(C)c3)ccc2Cl)cc1	-5.44
C/C(=N\NC(=O)CNc1cccc2ccccc12)c1ccc(Br)s1	6.57
Cc1cccc(OCC(=O)N=Nc2c(O)[nH]c3ccc([N+](=O)[O-])cc23)c1	-2.59
CCOC(=O)c1ccc(NC(=O)COc2ccccc2CNC2CCCC2)cc1.Cl	-78.1
CN1C(CC(O)c2ccccc2)CCCC1CC(O)c1ccccc1.Cl (stereo not drawn)	-67.8
CCOc1ccc(C(=O)Nc2ccc(C(F)(F)F)n(C)c2=O)cc1	14.5

SMILES	hERG current change (%, negative = inhibition) at 10uM [%]
CC(=O)Oc1ccc2c(C)c(CC(C)O)c(=O)oc2c1 (stereo not drawn)	6.98
CCC(=O)N1CCN(c2ccc(Cl)cc2NC(=O)c2ccc(N3CCCC3)c([N+](=O)[O-])c2)CC1	-6.9
NC(=O)c1ccc(NCC2CCCO2)c([N+](=O)[O-])c1 (stereo not drawn)	12.7
CCN(CC)CCCNC(=O)c1cc(Nc2ccc(OC)cc2)nc2ccccc12	-53.8
C1=C[C@@H]2CCN(Cc3ccccc3)Cc3cccc(c32)C1	-50.6
COC(=O)CN1C(=O)[C@@H]2[C@H](C1=O)[C@@H]1CC(C(=O)OC)=C[C@@H](C(=O)OC)[C@@H]3C1=C(C(=O)[C@@]3(C)NC(=O)c1ccccc1)[C@@H]2C	-2.29
O=C(CN1c2ccccc2Sc2ccccc21)NNC(=O)Nc1cccc(Cl)c1	2.84
COC(=O)C(NC(C)=O)(Nc1nc2c(s1)CCCC2)C(F)(F)F (stereo not drawn)	-4.29
Cc1cc(C(=O)CSc2nc(N)cc(=O)[nH]2)c(C)n1-c1ccc(OC(F)F)cc1	-1.41
O=C(CN1CCN(c2ccccc2O)CC1)NC(=O)NC1CCCC1	-0.609
CCc1ccc2oc(=O)cc(CN3CCCCC3C)c2c1.Cl (stereo not drawn)	-16.7
Cc1nc2c3ccccc3nc(NNC(=O)CCC(=O)N3CCN(c4ccc(F)cc4)CC3)n2n1	-53.2
O=C(NCC1CCCO1)/C(=C\c1cccc([N+](=O)[O-])c1)NC(=O)c1ccccc1 (stereo not drawn)	-33
CCOc1ccc(OCCOCCN2CCOCC2)cc1.O=C(O)C(=O)O	0.827
CCN1CCN(c2nc(-c3cccnc3)nc3ccccc23)CC1.Cl	-55.4
O=C(COC(=O)c1ccccc1NCCO)Nc1cc(C(F)(F)F)ccc1N1CCOCC1	-60.2
Cc1cccc(N2CC(O)(c3cccs3)[N+]3=C2CCCC3)c1C.[Br-] (stereo not drawn)	-43.5
Cc1cc(C)nc(N(C#N)Cc2ccccc2C)n1	-51.4
Cc1ccc2c(C)c(C(=O)Nc3ccc(S(N)(=O)=O)cc3)oc2c1C	31.2
CCOC(=O)c1ccc(-n2ccnc2)c(NC(=O)c2cccc(Br)c2)c1	-42.1
CCCCN(CC)Cc1ccc(CNC(=O)Nc2ccc(F)cc2)o1	-32.1
Cc1cccc(C(=O)N(C)c2nnc(-c3ccncc3)s2)c1	1.3

SMILES	hERG current change (%, negative = inhibition) at 10uM [%]
CO/N=C/c1ccc(Oc2ccc(C)cc2)c([N+](=O)[O-])c1	12.1
CCOC(=O)N1CCC(N2Cc3cccc(C(=O)NCc4ccc(OC)cc4)c3C2=O)CC1	-40
NNC(=O)c1cncn1-c1ccc(F)cc1	23.7
CC1=NN(C(=O)c2ccc(Cn3cc(Br)c([N+](=O)[O-])n3)o2)C(O)(C(F)(F)F)C1 (stereo not drawn)	-16.6
CC1CCN(c2nnc(-c3cccs3)c3ccccc23)CC1	-41.6
COc1ccccc1C(=O)NC1CC2CCC(C1)N2Cc1ccccc1 (stereo not drawn)	-20.4
O=C(Nc1ccccc1C(=O)N1CCCC1)c1ccc(Cl)cc1Cl	14
Cc1cc(C)nc(SC2CCCCC2NS(=O)(=O)c2ccc(Cl)cc2)n1 (stereo not drawn)	-14.7
O=C(Nc1ccc(C(=O)N2CCCCC2)cc1)c1ccc([N+](=O)[O-])cc1	-1.34
CC(C)(C)OC(=O)N1CCC(Cc2cc(-c3ccccc3)no2)(C(=O)O)CC1	12.1
CCOC(=O)N1CCN(C(=O)COc2ccc3c(c2)C(=O)CC2(CCN(C(C)=O)CC2)O3)CC1	-2.13
Cc1nc(NC2CCCCC2)c2nnn(Cc3ccccc3Cl)c2n1	8.09
Cc1ccc(-c2nnc(SCC(=O)NNC(=O)COc3cccc4ccccc34)n2C)cc1	5.74
Cc1ccc(N(Cc2ccccc2)C(=O)c2cc(S(=O)(=O)N3CCOCC3)ccc2N2CCCC2)cc1	5.59
CN(CCC#N)C(=S)Nc1ccc(Oc2ccccc2)cc1	-28.6
CC(C)NS(=O)(=O)c1ccc(NC(=O)NC2CCCCC2)cc1	1.79
COc1cc(C)ccc1OCCCCN1CC(C)OC(C)C1.O=C(O)C(=O)O (stereo not drawn)	-9.65
CN(C)CCN(Cc1ccco1)C(=O)c1cc2c(Cl)nc3ccccc3c2s1	-70.1
O=C(NC1=NCCS1)C1CC2CCC1C2 (stereo not drawn)	2.05
O=C(O)CN1C(=O)Nc2ccc(Br)cc2C1c1ccccc1 (stereo not drawn)	-3.51
O=C(c1ccc(N2C(=O)CCC2=O)cc1)N1CCOCC1	7.4
NC(=O)c1cccc([N+](=O)[O-])c1	5.64

SMILES	hERG current change (%, negative = inhibition) at 10uM [%]
CCCc1cc(=O)[nH]c(SCC(=O)NN(c2ccccc2)c2ccccc2)n1	-1.04
O=C(Nc1cccc2ccccc12)c1cccc([N+](=O)[O-])c1	11.6
O=C(Nc1ccccc1C(=O)Nc1ccc2c(c1)OCO2)c1cccs1	3.6
COc1ccccc1N1CCN(CCCCCCOc2ccc(F)cc2)CC1	-67.2
C[C@H]1CN(C2CCCCC2)C(=O)[C@@H]1CC(=O)NCc1ccccc1	-6.72
COc1ccccc1CNC(=O)COC(=O)c1nc(Cl)ccc1Cl	-2.78
Br.C=CCn1c(=N)n(CC(=O)c2ccc(Br)s2)c2ccccc21	-58.6
CCOC(=O)CSc1nc(NCc2ccco2)c2ccccc2n1	-56.1
COc1cccc(/C=N/NC(=O)CN(C2=NS(=O)(=O)c3ccccc32)c2ccccc2)c1	0.919
O=C(N/C(=C/c1ccc(Br)cc1)C(=O)N1CCCC1)c1ccccc1F	-71.5
CCC[C@H](CN[C@@H](CNC)[C@H](C)O)NCCc1ccc(OC)cc1	2.16
CN(C)/C=N/c1ncc(C(=O)c2ccccc2)s1	1.48
O=C(O)c1ccc(NC(=O)C2CCCCC2)cc1	-7.8
CC(C)Cn1c(N)c(C(=O)COC(=O)c2cc(F)cc(F)c2)c(=O)n(C)c1=O	-42.1
COC(=O)Cc1ccc(NC(C)=O)cc1	8.79
O=S(=O)(c1cccc(F)c1)N1CCC(CO)(Cc2cccc(F)c2)CC1	-18.2
Cl.O=C1CSC(c2cccc([N+](=O)[O-])c2)N1CCN1CCCCC1 (stereo not drawn)	-21.4
Cc1noc(C)c1S(=O)(=O)N1CCC(C(=O)O)CC1	-3.88
Cc1ccc(NC(=O)CN(C)C(=S)NC2CC2)cc1	16.4
C#CC[N+](C)(C)CCCCCCCCCC.[Br-]	-38.4
CCOC(=O)c1sc2c(c1C)c(=O)n(Cc1ccccc1)c(=O)n2CCN(C)C	-58.9
